# Test results: PubChem BioAssay (EPA / NIEHS)
# Several values for one entry are separate records, joined by “and”; a condition that tells them apart may be missing. Identical values can stand only once. Results filed as inconclusive are left out. Activity calls are given as the source filed them. The calls were made as follows: active = hit-call score of the fitted dose curve at least 0.9, where 1 is the maximum; inconclusive = response in the unintended direction; inactive = score below 0.9.
# How the values were obtained:
# [1] = ATG_XTT_Cytotoxicity: Cytotoxicity Assessment in the Attagene TRANS-FACTORIAL HepG2 Assay (AID 2283584)
# In short: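 HepG2 cells transiently transfected with GAL4-UAS multiple reporter units, dosed 24 h; cytotoxicity read by XTT as loss of signal versus DMSO baseline.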
# [2] = TOX21_p53_BLA_p2_viability: Viability Assessment in the Tox21 HCT-116 p53 Agonism Beta-lactamase Assay, Phase 2 (AID 2283591);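 also: compound exposure lasted 16 h at 37 °C; actives lower the ATP signal meaning cytotoxicity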
# In short: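 HCT116 p53-bla cells, 4000/well, dosed after 5 h plating (217-fold dilution of DMSO stocks) and incubated 16 h at 37C. Viability taken as cellular ATP by CellTiter-Glo luminescence after 30 min RT; signal loss marks cytotoxicity.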
# [3] = biological target: Cellular tumor antigen p53 (Homo sapiens) (UniProt P04637); experiment: TOX21_p53_BLA_p2_ratio: Tox21 HCT-116 p53 Agonism Beta-lactamase Assay, Ratio, Phase 2 (AID 2283592)
# Chain of Cellular tumor antigen p53 (Homo sapiens) (P04637 whole entry, looked up): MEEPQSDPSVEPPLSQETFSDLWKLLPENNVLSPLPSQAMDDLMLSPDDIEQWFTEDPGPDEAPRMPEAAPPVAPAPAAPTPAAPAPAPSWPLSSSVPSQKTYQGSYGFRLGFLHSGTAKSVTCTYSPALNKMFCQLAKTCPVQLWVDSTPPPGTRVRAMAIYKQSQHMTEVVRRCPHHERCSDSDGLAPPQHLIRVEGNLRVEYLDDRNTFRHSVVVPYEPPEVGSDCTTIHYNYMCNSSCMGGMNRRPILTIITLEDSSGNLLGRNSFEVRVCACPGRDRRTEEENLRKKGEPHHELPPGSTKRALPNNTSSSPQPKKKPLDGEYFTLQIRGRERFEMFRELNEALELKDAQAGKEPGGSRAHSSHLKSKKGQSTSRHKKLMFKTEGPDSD
# In short: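 HCT-116 cells with p53-responsive beta-lactamase reporter, 4000 cells/well, preincubated 5 h, then compound in DMSO (217-fold dilution) for 16 h at 37C. CCF4-AM substrate 2 h at room temperature; 460/530 nm emission ratio fitted upward versus DMSO.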
# [4] = TOX21_p53_BLA_p3_viability: Viability Assessment in the Tox21 HCT-116 p53 Agonism Beta-lactamase Assay, Phase 3 (AID 2283593);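 also: cells exposed to compound for 16 h before reading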
# In short: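 HCT116 cells, 4000/well, dosed 5 h after plating by pin transfer (217-fold dilution from DMSO stock) and incubated 16 h at 37C, 5% CO2. Viability read as ATP luminescence with CellTiter-Glo after 30 min at room temperature.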
# [5] = biological target: Cellular tumor antigen p53 (Homo sapiens) (UniProt P04637); experiment: TOX21_p53_BLA_p3_ratio: Tox21 HCT-116 p53 Agonism Beta-lactamase Assay, Ratio, Phase 3 (AID 2283596)
# In short: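 HCT116 p53-bla cells (4000/well) given compound in DMSO (217-fold dilution) after 5 h, incubated 16 h at 37C. CCF4-AM substrate 2 h at room temperature; 460/530 nm emission ratio, gain fitted against DMSO.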
# [6] = TOX21_p53_BLA_p4_viability: Viability Assessment in the Tox21 HCT-116 p53 Agonism Beta-lactamase Assay, Phase 4 (AID 2283597);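 also: hits lower the luminescence signal meaning cytotoxicity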
# In short: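 HCT-116 p53-bla cells, 4000/well, dosed after 5 h attachment and incubated 16 h at 37 °C, 5% CO2. Viability from CellTiter-Glo ATP luminescence after 30 min at room temperature, taken after the beta-lactamase read; loss of signal indicates cytotoxicity.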
# [7] = TOX21_p53_BLA_p5_viability: Viability Assessment in the Tox21 HCT-116 p53 Agonism Beta-lactamase Assay, Phase 5 (AID 2283600)
# In short: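 HCT-116 p53 beta-lactamase reporter cells, 4000/well, were exposed to compound (pin transfer, 217-fold dilution) for 16 hours at 37C. Cellular ATP was read by CellTiter-Glo luminescence after 30 min at room temperature.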
# [8] = ACEA_AR_agonist_AUC_viability: ACEA Biosciences xCELLigence Real-Time Cell Analysis on Androgen Receptor Agonism for Viability (AID 2283775);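 as to AC50: viability read 80 hours after compound addition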
# In short: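 Read-out is area under the impedance curve at 80 h post-dose in 22Rv1 cells, with DMSO as baseline and signal loss taken as reduced viability. Compounds ran in duplicate from 100 uM final.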
# [9] = biological target: Cellular tumor antigen p53 (Homo sapiens) (UniProt P04637); experiment: TOX21_p53_BLA_p5_ratio: Tox21 HCT-116 p53 Agonism Beta-lactamase Assay, Ratio, Phase 5 (AID 2283599)
# In short: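 HCT-116 p53-bla cells (4000/well) plated 5 h, dosed with compound (217-fold DMSO dilution) for 16 h at 37 C; CCF4-AM substrate 2 h at room temperature. Activity is the 460/530 nm emission ratio (405 nm excitation), fitted in gain-of-signal direction versus DMSO.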
# [10] = biological target: Cellular tumor antigen p53 (Homo sapiens) (UniProt P04637); experiment: TOX21_p53_BLA_p4_ratio: Tox21 HCT-116 p53 Agonism Beta-lactamase Assay, Ratio, Phase 4 (AID 2283601)
# In short: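 HCT-116 p53 beta-lactamase reporter cells (4000/well) preincubated 5 h, then compound (217-fold dilution of DMSO stock) for 16 h at 37C. CCF4-AM substrate added 2 h at room temperature; 460/530 nm emission ratio fitted upward versus DMSO.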
compound,measurement,setting,value
CCCCC(CC)CCC(CC(C)C)OS(=O)(=O)O (centres undefined),outcome,[1],inactive
same,outcome,[2],inactive
same,outcome,[3],inactive
same,outcome,[4],inactive
same,outcome,[5],inactive
same,outcome,[6],inactive
same,outcome,[7],inactive
same,AC50,[8],4.29 µM (active)
CC(C)=CCC/C(C)=C\C#N,outcome,[1],inactive
same,outcome,[2],inactive
same,outcome,[3],inactive
same,outcome,[4],inactive
same,outcome,[5],inactive
same,outcome,[9],inactive
same,outcome,[7],inactive
same,outcome,[10],inactive
C[Si](C)(CCCN)O[Si](C)(C)CCCN,outcome,[1],inactive
same,outcome,[2],inactive
same,outcome,[3],inactive
same,outcome,[5],inactive
same,outcome,[6],inactive
same,outcome,[9],inactive
same,outcome,[10],inactive
Nc1cccc(C(F)(F)F)c1,outcome,[1],inactive
same,outcome,[2],inactive
same,outcome,[3],inactive
same,outcome,[4],inactive
same,outcome,[5],inactive
same,outcome,[6],inactive
same,outcome,[10],inactive
CCCCCCCCCCCSCC(=O)O,outcome,[1],inactive
same,AC50,[2],62 µM (active)
same,AC50,[3],83.3 µM (active)
same,outcome,[4],inactive
same,outcome,[5],inactive
same,AC50,[6],84 µM (active)
same,AC50,[7],74 µM (active)
same,AC50,[10],86.7 µM (active)
CC(=O)[C@@]1(O)CC[C@H]2[C@@H]3C[C@H](C)C4=CC(=O)C=C[C@]4(C)[C@@]3(F)[C@@H](O)C[C@@]21C,outcome,[1],inactive
same,outcome,[2],inactive
same,outcome,[3],inactive
same,outcome,[5],inactive
same,outcome,[6],inactive
same,outcome,[9],inactive
same,outcome,[10],inactive
O=C(Oc1ccccc1)c1ccc2ccccc2c1O,outcome,[1],inactive
same,outcome,[2],inactive
same,outcome,[3],inactive
same,outcome,[5],inactive
same,outcome,[6],inactive
same,outcome,[9],inactive
same,outcome,[7],inactive
same,outcome,[10],inactive
C=CC(=O)NC(C)(C)CS(=O)(=O)O,outcome,[1],inactive
same,outcome,[2],inactive
same,outcome,[3],inactive
same,outcome,[5],inactive
same,outcome,[6],inactive
same,outcome,[9],inactive
same,outcome,[7],inactive
same,outcome,[10],inactive
same,outcome,[8],inactive
O=C1CCCCCN1SSN1CCCCCC1=O,outcome,[1],inactive
same,outcome,[2],inactive
same,AC50,[3],86.6 µM (active)
same,outcome,[4],inactive
same,outcome,[5],inactive
same,outcome,[6],inactive
same,outcome,[7],inactive
same,outcome,[10],inactive
CCCC(=O)OCc1ccccc1,outcome,[1],inactive
same,outcome,[2],inactive
same,outcome,[3],inactive
same,outcome,[4],inactive
same,outcome,[5],inactive
same,outcome,[7],inactive
same,outcome,[10],inactive
CC=CC(=O)N(CC)c1ccccc1C,outcome,[1],inactive
same,outcome,[2],inactive
same,outcome,[3],inactive
same,outcome,[5],inactive
same,outcome,[6],inactive
same,outcome,[9],inactive
same,outcome,[10],inactive
CCCCCCOc1cc(C)c(O)c(C)c1C,outcome,[1],inactive
same,outcome,[2],inactive
same,outcome,[3],inactive
same,outcome,[4],inactive
same,AC50,[6],46.1 µM (active)
same,outcome,[9],inactive
NC(CO)(CO)CO,outcome,[1],inactive
same,outcome,[2],inactive
same,outcome,[3],inactive
same,outcome,[5],inactive
same,outcome,[6],inactive
same,outcome,[9],inactive
same,outcome,[7],inactive
same,outcome,[10],inactive
C/C=C\C/C=C/CCCCCCCCOC(C)=O,outcome,[1],inactive
same,outcome,[2],inactive
same,outcome,[3],inactive
same,outcome,[5],inactive
same,outcome,[6],inactive
same,outcome,[7],inactive
same,outcome,[10],inactive
CC(=O)c1ccc[nH]1,outcome,[1],inactive
same,outcome,[2],inactive
same,outcome,[3],inactive
same,outcome,[5],inactive
same,outcome,[6],inactive
same,outcome,[9],inactive
same,outcome,[10],inactive
Cc1cc(C)c(C)c(C)c1,outcome,[1],inactive
same,outcome,[2],inactive
same,outcome,[4],inactive
same,outcome,[5],inactive
same,outcome,[6],inactive
same,outcome,[10],inactive
CC(=O)OC(C)C,outcome,[1],inactive
same,outcome,[2],inactive
same,outcome,[5],inactive
same,outcome,[6],inactive
same,outcome,[9],inactive
same,outcome,[7],inactive
same,outcome,[10],inactive
same,outcome,[8],inactive
CCOCC(=O)O,outcome,[1],inactive
same,outcome,[2],inactive
same,outcome,[5],inactive
same,outcome,[6],inactive
same,outcome,[9],inactive
same,outcome,[7],inactive
O=c1n(CCO)c(=O)n(CCO)c(=O)n1CCO,outcome,[1],inactive
same,outcome,[2],inactive
same,outcome,[5],inactive
same,outcome,[6],inactive
same,outcome,[9],inactive
same,outcome,[7],inactive
same,outcome,[10],inactive
N[C@H]1C(O)O[C@H](CO)[C@H](O)[C@@H]1O (some centres undefined),outcome,[1],inactive
same,outcome,[2],inactive
same,outcome,[5],inactive
same,outcome,[6],inactive
same,outcome,[9],inactive
same,outcome,[7],inactive
same,outcome,[10],inactive
CC1=CC[C@H](C(C)C)C=C1,outcome,[1],inactive
same,outcome,[2],inactive
same,outcome,[4],inactive
same,outcome,[6],inactive
same,outcome,[7],inactive
O=C(Nc1cccc(C(F)(F)F)c1)c1cc(Br)cc(Br)c1O,outcome,[1],inactive
same,AC50,[2],747 nM (active) and 1.12 µM (active)
same,AC50,[4],429 nM (active) and 1.04 µM (active)
same,AC50,[5],306 nM (active) and 746 nM (active)
same,AC50,[6],1.82 µM (active) and 1.7 µM (active)
same,AC50,[9],1.07 µM (active) and 7.71 µM (active)
same,outcome,[7],inactive
same,AC50,[10],3.52 µM (active) and 8.65 µM (active)
CCOC(=O)CC(C(C)=O)C(C)=O,outcome,[1],inactive
same,outcome,[2],inactive
same,outcome,[4],inactive
same,outcome,[5],inactive
same,outcome,[9],inactive
O=C1CCCN1CCO,outcome,[1],inactive
same,outcome,[2],inactive
same,outcome,[5],inactive
same,outcome,[6],inactive
same,outcome,[9],inactive
same,outcome,[7],inactive
O=c1c2ccccc2nnn1CCl,outcome,[1],inactive
same,outcome,[2],inactive
same,outcome,[4],inactive
same,outcome,[5],inactive
same,outcome,[6],inactive
same,outcome,[9],inactive
same,outcome,[7],inactive
same,outcome,[10],inactive
[Cl][Nd]([Cl])[Cl],outcome,[1],inactive
same,outcome,[2],inactive
same,outcome,[4],inactive
same,outcome,[6],inactive
same,outcome,[9],inactive
FC(F)(F)C(=NOCC1OCCO1)c1ccc(Cl)cc1,outcome,[1],inactive
same,outcome,[2],inactive
same,outcome,[4],inactive
same,outcome,[5],inactive
same,outcome,[6],inactive
same,outcome,[7],inactive
CCCCCCCCCCOS(=O)(=O)O,outcome,[1],inactive
same,outcome,[2],inactive
same,outcome,[3],inactive
same,outcome,[6],inactive
same,outcome,[9],inactive
